Bioassay records from PubChem BioAssay.
The list is not random: actives were taken first. Their share in the collection is about 19%.
IL1B secr inh: inflammasome signaling inhibition, IL-1 beta readout; 4.7% of 360,000 active; AID 743279; THP-1 LPS/ATP IL-1B secretion, AlphaLISA, 16 h; active compounds read low; activity change, % at 57.5 µM; in the data active = activity change below about -50%; inconclusive = mostly about -30% to -49%
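THP-1 cells pretreated 1 hr with compounds (up to 57.5 uM final), then stimulated with LPS (250 ng/mL final) plus ATP (1.25 mM final); secreted IL-1B measured by AlphaLISA after 16 hr, decreased signal indicating inhibition.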
ELG1 DNA repair: blocks ELG1-dependent DNA repair in HEK293T cells. HEK293T ELG1-luciferase reporter, luminescence, 16 h; DNA damage induced by 5-fluorouridine. Potency, µM (doses to about 46.1 µM), usual class: inhibitors. 2.3% of 330,000 active. AID 504467; also: nearly all actives have a fitted effect of over 55% in size
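Step one: seed 2,000 cells per well. Step two: pin-transfer compound or DMSO alongside 5-fluorouridine. Step three: incubate 16 hr, 37 °C, 5% CO2. Step four: add ONE-Glo, wait 30 min, read luminescence.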
DT40 TDP1 no CPT: qHTS for Inhibitors of human tyrosyl-DNA phosphodiesterase 1 (TDP1): qHTS in cells in absence of CPT; 15% of 420,000 active; AID 686978, 2013; Potency, µM (titrated, usually from 46.2 µM), actives largely listed as inhibitors; DT40 Tdp1-/- hTDP1 cells, no CPT, ATP luminescence, 48 h; also: nearly all actives have a fitted effect of over 55% in size
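Growth kinetics read by CellTiter-Glo luminescence after ≥48 hr at 37 °C. Cells: DT40 Tdp1-/- stably carrying human TDP1, 400 per well, compound exposure in the absence of CPT (DMSO vehicle).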
Giardia kill: kills Giardia lamblia | Giardia lamblia trophozoite viability | activity change, % at 7.66 µM, hits read low | 0.15% of 340,000 active; in the data active = activity change below about -80%; inconclusive = between about -30% and that limit;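 also: parasites exposed to compound for two days anaerobically before the ATP read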
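Media and compound were dispensed first, then trophozoites at 100 cells/well; plates sat 48 hrs at 37 deg C without oxygen before ATP luminescence reagent was added and read after 15-30 min at room temperature.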
TDP1 cell CPT: growth inhibition of DT40 Tdp1-/-;hTDP1 cells with camptothecin (screen for TDP1 inhibitors); 12% of 420,000 active; Potency, µM (titrated, usually from 46.2 µM), actives largely listed as inhibitors; chicken DT40 Tdp1-/-;hTDP1 cells + 20 nM CPT, ATP luminescence, 48 h; also: nearly all actives have a fitted effect of over 55% in size
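Cell growth measured by CellTiter-Glo luminescence after a minimum 48 h, 37 C compound exposure with 20 nM CPT in Tdp1-knockout DT40 cells stably expressing hTDP1, seeded 400/well; qHTS titration format.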
TDP1 inh: TDP1 (human) enzyme inhibition; Q9NUW8; recombinant TDP1, AlphaScreen DNA substrate cleavage; Potency, µM (doses to about 130 µM), actives largely listed as inhibitors; 0.28% of 350,000 active; AID 485290; also: nearly all actives have a fitted effect of over 40% in size
Target sequence (Q9NUW8 whole entry, looked up): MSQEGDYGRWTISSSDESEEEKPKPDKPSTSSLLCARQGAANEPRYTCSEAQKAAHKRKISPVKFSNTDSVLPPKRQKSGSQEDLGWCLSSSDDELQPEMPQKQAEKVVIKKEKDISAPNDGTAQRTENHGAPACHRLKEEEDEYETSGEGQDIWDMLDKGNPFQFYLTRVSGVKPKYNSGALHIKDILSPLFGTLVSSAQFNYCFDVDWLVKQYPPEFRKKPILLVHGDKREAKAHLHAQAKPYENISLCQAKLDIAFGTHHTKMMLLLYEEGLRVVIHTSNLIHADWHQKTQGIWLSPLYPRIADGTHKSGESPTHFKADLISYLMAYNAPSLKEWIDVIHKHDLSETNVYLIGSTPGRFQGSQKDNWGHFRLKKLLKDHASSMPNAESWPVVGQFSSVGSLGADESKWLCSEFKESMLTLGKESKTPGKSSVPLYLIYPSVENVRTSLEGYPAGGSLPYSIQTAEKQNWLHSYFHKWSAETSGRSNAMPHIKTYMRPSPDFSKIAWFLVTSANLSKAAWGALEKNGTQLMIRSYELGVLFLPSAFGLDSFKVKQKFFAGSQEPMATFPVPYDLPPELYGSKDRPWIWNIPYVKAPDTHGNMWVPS
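Recombinant E. coli-expressed Tdp1 (1 nM) preincubated with compound 15 min at RT, then 5'-biotin/3'-phosphotyrosine-FITC DNA substrate (15 nM) added for 5 min. AlphaScreen beads (10 ug/ml) added, 10 min RT; tyrosine-FITC cleavage read as signal loss.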
A number is an active result; 0 = inactive; ? = inconclusive; - = no result shown; [ ] = another dose, or the depositor's remark. Unless noted, calls follow the shape of the dose curve; as a rule, active = well fitted curve in the direction sought with a large enough effect; inconclusive = small, poorly fitted or top-dose-only effect, or another doubt; inactive = no such curve, though single readings can be large; an effect the other way counts as inactive or inconclusive.

SMILES | IL1B secr inh | ELG1 DNA repair | DT40 TDP1 no CPT | Giardia kill | TDP1 cell CPT | TDP1 inh
COc1ccc(NC(=O)c2cnc(SCC(=O)Nc3nc4ccc(C)cc4s3)n(C)c2=O)cc1 | - | - | 0 | - | 0 | 0
Cc1ccc(CCNC(=O)c2c[nH]c3ccc(S(=O)(=O)Nc4cccc(C(F)(F)F)c4)cc3c2=O)cc1 | - | - | ? | - | 21µM | 0
CCOc1ccc(NC(=O)CCc2c(C)nc3c4c(C)cc(C)nc4nn3c2C)cc1 | - | - | 0 | - | 0 | 0
COc1ccc(-c2nn(C)c3sc(C(=O)N4CCN(c5cc(Cl)ccc5C)CC4)cc23)cc1OC | - | - | 18µM | - | 15µM | 0
OCCNCCSc1nc(C2CCCCC2)n(-c2ccccc2Cl)n1 | ? | 0 | ? | 0 | 0 | 0
Cc1ccc(C(=O)N2CCc3cc(CNC(=O)CSc4ccccc4)ccc32)cc1 | - | - | 14.6µM | - | 14.6µM | 0
COc1cccc(CNC(=O)c2[nH]c3cc(C)ccc3c2Sc2ccccc2)c1 | - | - | 15µM | - | ? | 0
Cc1cc(N)n(-c2nc(-c3cccnc3)nc3ccccc23)n1 | ? | ? | 18µM | 0 | 26µM | 0
Cc1ccc(NC(=O)CSc2nc(-c3ccco3)nc3cc(=O)[nH]n23)c(Cl)c1 | 0 | ? | 0 | 0 | 0 | 50µM
COc1ccc(/C=C2\SC(c3ccc(C)cc3)=NC2=O)cc1OC | 0 | 0 | 0 | 0 | 0 | 0
CSc1ncc(OCc2ccccc2)c(=O)[nH]1 | 0 | 0 | 0 | 0 | 0 | 0
CCc1cccc(NC(=O)C2CCCN(c3ncnc4onc(-c5ccc(F)cc5)c34)C2)c1 (centres undefined) | - | - | 10.3µM | - | 13µM | 0
COC(=O)c1[nH]c2cc(C)ccc2c1NC(=O)CN1CCc2cc(OC)c(OC)cc2C1 | ? | 15µM | ? | 0 | ? | 0
C=C1CCN([C@@H](CC(C)C)C(=O)NN2CCOCC2)S(=O)(=O)c2ccccc21 | 0 | - | 0 | 0 | 0 | -
CC1(C(=O)NS(=O)(=O)Cc2ccccc2C(F)(F)F)CCN1C(=O)c1ccccc1 (centres undefined) | 0 | - | 0 | - | 0 | -
CCOC(=O)N1CCN(S(=O)(=O)c2ccc(C)c(C)c2)CC1 | 0 | 0 | ? | 0 | ? | 0
COc1ccc(/C=C/C(=O)c2ccc(O)cc2O)cc1 | - | - | ? | - | ? | 0
CCc1ccc(NC(=O)Cn2c(=O)ccc3cc(S(=O)(=O)N4CCCC4)ccc32)cc1 | - | - | 0 | - | 0 | 0
CO[C@@H]1[C@@H](O[C@@H]2O[C@H](C)[C@@H](O[C@H]3C[C@@](C)(O)[C@@H](OC(=O)CC(C)C)[C@H](C)O3)[C@H](N(C)C)[C@H]2O)[C@@H](CC=O)C[C@@H](C)C(=O)/C=C/C2OC2C[C@@H](C)OC(=O)C[C@H]1OC(C)=O (some centres undefined) | - | - | 3.3µM | - | 3.8µM | -
COc1cc(NS(=O)(=O)c2ccc(NC(=O)c3cccc(F)c3)cc2)nc(OC)n1 | - | - | 0 | - | 0 | 0[2.28 µM]
Cc1cc(N(C)Cc2ccccc2)n2nc(-c3ccc(C(C)(C)C)cc3)nc2n1 | - | - | ? | - | ? | 0
O=C(NNC1=C(C(=O)C(F)(F)F)CCC1)c1ccccc1Cl | 0 | ? | 1µM | 0 | 1.3µM | 0
CC(C(Sc1ccccc1N)c1ccccc1)[N+](=O)[O-] (centres undefined) | -85 | ? | 3.7µM | 0 | 3.7µM | 0
O=C(CCc1nc2ccccc2s1)N1CCOc2ccc(CN3CCc4sccc4C3)cc2C1 | - | - | ? | - | 0[9.04 µM] | -
CC1(C)CC(NC(=O)Cc2ccccc2)CC(C)(C)N1 | 0 | 0 | 0 | 0 | 0 | -
SMILES | IL1B secr inh | ELG1 DNA repair | DT40 TDP1 no CPT | Giardia kill | TDP1 cell CPT | TDP1 inh
O=C(NCc1ccccc1)c1nncc(-c2ccccc2)n1 | 0 | ? | 0 | 0 | 0 | 0
COc1cccc(S(=O)(=O)NCC(=O)Nc2ccc(C(C)(C)C)cc2)c1 | -60 | 0 | ? | 0 | ? | 0
CCNC(=O)c1cc(S(=O)(=O)N2CCSCC2)ccc1OC | 0 | 0 | 0 | 0 | 0 | -
CN(C)c1ccc(-c2ccnc3c2CC(C)(C(=O)Nc2ccc4c(c2)OCO4)O3)cc1 (centres undefined) | 0 | - | 0 | - | 0 | -
COc1ccc(/C=C2\Sc3ccc(C(=O)NCc4cccnc4)cc3N(C)C2=O)cc1OC | -80 | 18µM | 16µM | 0 | 21µM | 0
CCCCNC(=O)C1=CC(c2ccc3c(c2)OCO3)=NS(=O)(=O)N1C | - | - | 0 | - | 0 | 0
CC(=O)O[C@H]1C[C@@H]2CC[C@@H]3[C@H](CC[C@@]4(C)[C@H]3C[C@H](N3CC[N+](C)(C)CC3)[C@@H]4OC(C)=O)[C@@]2(C)C[C@@H]1N1CC[N+](C)(C)CC1 | - | - | 0 | - | 0 | -
Cc1c(NC(=O)c2ccc(C(C)(C)C)cc2)cccc1[N+](=O)[O-] | -51.7 | 0 | 20.6µM | 0 | 16.4µM | 0
Cc1ccc(-n2cc(CN3CCN(Cc4nccn4C)CC3)c(-c3ccc(F)cc3)n2)cc1 | ? | ? | ? | 0 | ? | 0
CCc1nc2ccc(C(=O)N3CCNC(=O)C3)cn2c1N(C)CCC(C)C | 0 | - | 0 | - | 0 | -
CCOc1cccc(/C=C/c2ccc3cccc(O)c3n2)c1O | -97 | ? | 21µM | 0 | 15µM | -
COCCNC(=O)c1ccccc1NC(=O)Cc1ccccc1 | 0 | 0 | 0 | 0 | 0 | 0
Cc1ccc(C(=O)N2CCc3cc(CNC(=O)CCc4ccccc4)ccc32)cc1 | - | - | ? | - | ? | 0
CC(C)N(Cc1ccccc1)C(=O)CN1C(=O)COc2ccc(S(=O)(=O)N3CCCCCC3)cc21 | 0 | 0 | 13µM | 0 | 14.6µM | 0
COc1ccc(-c2cnnc(N/N=C/c3ccc(C)o3)n2)cc1 | 0 | 0 | 18µM | 0 | ? | 0
O=C(Cc1ccccc1)Nc1ccccc1C(=O)N1CCN(c2ccccc2)CC1 | 0 | 0 | 0 | 0 | 0 | 0
Cc1ccc(C(=O)CSc2nnc(CNc3ccc(C)cc3C)n2Cc2ccco2)cc1 | 0 | 0 | ? | 0 | 21µM | 0
COCCCn1cn[nH]c1=S | 0 | 0 | 15µM | 0 | ? | 0
C=CCN=C1CC(C)(C)C(C(=O)OC)C(O)=C1C(=O)CCC (centres undefined) | 0 | 0 | 0 | 0 | 0 | 0
CCN(CC)S(=O)(=O)c1ccc(OCC(=O)NCc2ccco2)cc1 | 0 | 0 | 0 | 0 | ? | 0
CC(C)N(Cc1nccn1C)C(=O)c1cc(COc2ccc3ncccc3c2)on1 | 0 | 0 | 10µM | 0 | ? | 0
